The results in this text go back to PubChem BioAssay AID2314 (National Center for Advancing Translational Sciences (NCATS), 2010).

About 37,000 (12%) of roughly 300,000 compounds were called active. The sample as a whole holds a higher share of actives than the screen did. A number with no mark means an inactive call. Cut-off read from the data, not from the text of the source: active = max response mostly above about 13% (no sharp cut-off); inactive = mostly below about 14%.

This experiment in a line: Cycloheximide Counterscreen for Small Molecule Inhibitors of Shiga Toxin. Note: read at 38.3 µM for the half of the compounds with a filed dose; 0% is about no effect. As to conditions: cell reporter, cycloheximide protein synthesis inhibition counterscreen; stronger effect = higher value.
Turning to `C/C(=N\NC(=O)CC(C)C)c1c(C(F)(F)F)[nH]n(-c2nc3ccccc3s2)c1=O`, the max response was 35.6% (active).

As for `C#CCOc1ccccc1/C=C1/C(=O)ON=C1C`, the max response was 7.98%.

Regarding `C/C(=N\NC(=O)CNc1cccc2ccccc12)c1ccc(Br)s1`, the max response is -2.1%.

As for `CCOC(=O)N1CCN(S(=O)(=O)c2ccc(OC)cc2)CC1`, the max response was -1.81%.

As to `Cc1c(CC(=O)NCC(=O)NCC(=O)O)c(=O)oc2cc3oc4c(c3cc12)CCCC4`, the max response is -2.59%.

In the case of `COc1ccc(N(C)C(=O)CCS(=O)(=O)c2cccc3nsnc23)cc1`, the max response was 3.71%.

As to `Cc1nn(CC(=O)N/N=C/c2ccc(F)cc2)c(C)c1[N+](=O)[O-]`, the max response was -2.9%.

In the case of `CC(=O)NCC(=O)N(C)C(C(=O)Nc1ccc2c(c1)OCCO2)c1ccccc1` (stereo not given), the max response is -1.79%.

For the compound `Cc1ccccc1CSc1nnc(CCCCCNC(=O)OC(C)(C)C)o1`, the max response is -1.71%.

`C/C(CC(=O)NC(C)(C)C)=N\NC(=O)c1ccco1`: the max response was 40.4% (active).

Turning to `O=c1c2ccccc2c(-c2ccc(Br)cc2)nn1Cc1ccccc1`, the max response was -1.69%.

`COc1ccc(CNC(=O)Cc2ccc(-c3ccccc3)cc2)cc1OC`: the max response was -3.24%.

For `Cc1cc(NC(=O)Nc2ccccc2)n(-c2ccccc2)n1`, the max response was 18.1% (active).

Consider `O=C1N=C(N2CCOCC2)CS1`, for which the max response was 11.5%.

Consider `CC(=O)Nc1ccc(S(=O)(=O)Oc2ccc(Br)cc2C(=S)N2CCOCC2)cc1`, for which the max response is -3.27%.

In the case of `CCCCOC(=O)Nc1nccs1`, the max response was 18.8%.

On to `Cc1scc(C(=O)NNC(=S)NCC(C)C)c1C`, for which the max response was -0.894%.

Take `COc1ccc(NC(C(=O)Nc2cccc(C(C)=O)c2)c2ccccc2)cc1` (stereo not given): the max response was 12.5% (active).

Regarding `Cc1ccc2c(c1)c1ncn(CCC3=CCCCC3)c(=O)c1n2C`, the max response was -3.65%.

Regarding `O=C(C1CCCN(S(=O)(=O)c2ccccc2)C1)N1CCN(c2ccc(F)cc2)CC1` (stereo not given), the max response was 8%.

For `COc1cc(C(=O)NCc2ccc3c(c2)cc(C)n3C)cc(OC)c1OC`, the max response was -6.41%.

`COc1cc(/C=C2\C(=N)N3N=C(CC(=O)N4CCOCC4)SC3=NC2=O)cc(OC)c1OC`: the max response was -8.71%.

With `COc1ccc(NC(=O)CSc2nncc(=O)n2N)cc1OC`, the max response is -3.35%.

Regarding `Cc1ccc(S(=O)(=O)NNC(=O)/C=C/c2cccc(F)c2)cc1`, the max response is -1.72%.

As for `COc1ccc(Cn2c(O)c(/C=C3/C=CC=N3)c(=O)[nH]c2=O)cc1`, the max response is 1.33%.

In the case of `Cc1cc(F)ccc1NC(=S)NCCc1ccccc1`, the max response is 5.78%.

As for `Cc1ccc(S(=O)(=O)Nc2nc(N)n(-c3ccccc3)n2)cc1`, the max response was -2.82%.

On to `O=C(Nc1cccc2ccccc12)N1CCN(Cc2ccc3c(c2)OCO3)CC1`, for which the max response was -0.788%.

As to `Cc1[nH]c(C)c(S(=O)(=O)N2CCN(c3cccc(C(F)(F)F)c3)CC2)c1C(=O)N1CCCCC1`, the max response is 0.664%.

For `COc1cccc(Cn2cc(/C=N/NC(=O)c3cc(O)cc(O)c3)c3ccccc32)c1`, the max response was 7.8%.

As for `COc1cccc(-c2nc(S(=O)(=O)c3ccccc3)c(N3CCOCC3)o2)c1`, the max response is -1.61%.

On to `Cc1cc(C)c(C#N)c(SCc2ccccc2C(=O)O)n1`, for which the max response is -3.7%.

On to `Cc1cccc(C(=O)NCCCN(C)CCCNC(=O)c2cccc(C)c2)c1`, for which the max response is -0.372%.

Take `COc1cc(NS(=O)(=O)c2ccc(NC(=S)NC(=O)c3ccccc3)cc2)nc(OC)n1`: the max response was -6%.

On to `Cc1nc(-c2nnc(SCC(=O)Nc3cc(C(F)(F)F)cc(C(F)(F)F)c3)n2C)cs1`, for which the max response was -0.852%.

As for `Cc1ccc(OCC(=O)Nc2ccc(-c3nnc(-c4ccco4)o3)cc2)cc1`, the max response was 28.8% (active).

As for `Cc1cc(NC(=O)CSc2nc3c(cc2C#N)CCCCC3)no1`, the max response is 14.6% (active).

Consider `N#Cc1c(NC(=O)C2CCCO2)sc2c1CCCCC2` (stereo not given), for which the max response was 48.6% (active).

As to `CC1CCN(Cc2nc(-c3ccc(Cl)cc3)no2)CC1`, the max response is 14.8% (active).

Regarding `COc1ccc(C(=O)NNC(=O)c2cc(C)[nH]n2)cc1`, the max response is 3.07%.

On to `O=C(CCN1C(=O)c2ccncc2C1=O)Nc1ccc2c(c1)OCCO2`, for which the max response is 1.67%.

As to `CS(=O)(=O)N(CC(=O)N/N=C/c1ccccn1)c1ccc(Oc2ccccc2)cc1`, the max response is 8.35%.

For the compound `O=C(O)CC/C(=C\c1cc2c(cc1Br)OCO2)c1nc2ccccc2s1`, the max response was 0.661%.

Turning to `CCc1c(C)sc(NC(=O)c2ccc(Br)o2)c1C(=O)OC`, the max response is 5.7%.

Regarding `O=C(Nc1ccccc1)c1ccc2nsnc2c1`, the max response was 29.1% (active).

Consider `O=C1N=C2SCCN2/C1=C\c1c(Cl)cccc1Cl`, for which the max response is 1.23%.

Regarding `Cc1ccc(CNC(=O)c2ccc(CS(=O)Cc3cccc(Cl)c3)o2)cc1` (stereo not given), the max response is 5.04%.

Take `CN(C)S(=O)(=O)c1cccc(NC(=O)COC(=O)C2(c3ccccc3F)CCCC2)c1`: the max response was -2.67%.

Regarding `CCOC(=O)c1cc(C)sc1NC(=O)C1CCC1`, the max response was 6.29%.

On to `COc1cc(C(O)c2nc3ccccc3n2C)cc(OC)c1OC` (stereo not given), for which the max response is 0.887%.

As to `CCc1ccc(C(=O)COC(=O)c2ccco2)cc1`, the max response is 42.3% (active).

`CCC1(CC)Cc2ccccc2-c2nc(CCl)[nH]c(=O)c21`: the max response was -3.16%.

Regarding `O=C(Cn1c(=O)n(CC2CS2)c2ccccc21)N1CCCCC1` (stereo not given), the max response was 0.367%.

As to `CC1CCC(C(C)C)C(=O)/C1=C\c1ccc(NC(=O)CCC(=O)O)cc1` (stereo not given), the max response was -5.07%.

`CCOC(=O)c1cccc(NC(=O)CN2C(=O)C3CC=CCC3C2=O)c1` (stereo not given): the max response is -0.226%.

As for `C=CCNC(=S)NNc1ncnc2sc3c(c12)CC(C)(C)OC3`, the max response was -1.51%.

As for `O=c1cc(Cl)c2ccccc2n1-c1ccccc1`, the max response is -3.75%.

Take `CCOC(=O)C1C/C(=C\C(C)=O)c2cccc(C(F)(F)F)c2O1` (stereo not given): the max response was -2.62%.

Consider `CCOc1ccc(NC(=O)[C@H](C)NC(=O)C2CC(=O)N(c3ccc(OC)cc3)C2)cc1` (stereo not given in full), for which the max response was 4.95%.

Turning to `CCOc1ccc(C(C(=O)NCCOC)N(CCOC)C(=O)CCC(=O)Nc2ccccn2)cc1` (stereo not given), the max response was 1.47%.
